In all, about 420,000 compounds went through this assay and about 64,000 (15%) were called active. Another 27% or so got no clear call; they are omitted. Calls follow the shape of the dose curve; as a rule, active = well fitted inhibition curve with a large enough effect; inconclusive = small, poorly fitted or top-dose-only effect; inactive = flat fitted curve, though single readings scatter. A selection follows.
% is scaled to controls: 0 for no effect and ±100 for the full control effect; potency is read from the fitted curve at half-maximal effect.

This assay in a line: qHTS for Inhibitors of human tyrosyl-DNA phosphodiesterase 1 (TDP1): qHTS in cells in absence of CPT. Also: nearly all actives have a fitted effect of over 55% in size. To be noted: DT40 Tdp1-/- hTDP1 cells, no CPT, ATP luminescence, 48 h; activity change, negative = growth inhibition: at 46.2 µM (top of the series). An outline of the steps:
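DT40 Tdp1-/-;hTDP1 cells, no CPT (DMSO vehicle only), 400 cells/well; compounds pin-transferred; ≥48 hr, 37 °C; CellTiter-Glo 30 min RT dark, luminescence read.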
For orientation: In qHTS, concentration-response curves come from the screen itself.
For the molecule `Cc1ccn(CC(=O)N2N=C(C(F)F)CC2(O)C(F)F)n1` (stereo not drawn), the “activity change, negative = growth inhibition” value was -0.589% (inactive).
Same read-out and setting: as for `O=C(Nc1cccnc1)c1cc2cc(Br)ccc2oc1=O`, the figure is 9.72% (inactive); as for `O=C(CN1CCN(c2ccccn2)CC1)N1CCc2ccccc21`, 2.96% (inactive).
As for `CCOc1c(Cl)cc(/C=N/O)cc1OC`, the “activity change, negative = growth inhibition” value is -16.3% (inactive).
Turning to `COc1ccc(CNC(=O)CSc2n[nH]c(N)n2)cc1OC`, the “activity change, negative = growth inhibition” value was -13.1% (inactive).
Same read-out and setting: next, `NC(=O)Cn1nc([N+](=O)[O-])nc1Oc1ccc(Br)cc1`: 11.7% (inactive).
Consider `CCOc1ccccc1NC(=S)C(=C([O-])c1ccc2c(c1)OCCO2)[n+]1ccc(CC)cc1`, for which the Potency is 18.4 µM (active).
Take `CCOC(=O)CSc1nncc2ccc(OC)c(OC)c12`: the “activity change, negative = growth inhibition” value was -14.7% (inactive).
In the case of `COCCNC(=O)c1ccc2nc(Cc3ccc(OC)c(OC)c3)oc2c1`, the “activity change, negative = growth inhibition” value is 0.0783% (inactive).
The same measure, in the same setting: next, `O=C(CC(NCc1cccnc1)C(=O)O)Nc1ccc(O)cc1` (stereo not drawn): -3.74% (inactive).
As to `Cc1csc(NC(=O)CSc2nc(=O)cc(N)n2-c2ccc(F)cc2)n1`, the “activity change, negative = growth inhibition” value was 9.25% (inactive).
On the same count and under the same terms, as for `CCOC(=O)C1CCN(C(=O)C2(NC(=O)Nc3cccc(F)c3)CCCCC2)CC1`, the figure is -24.2% (inactive).
The same measure, in the same setting: next, `CN(C)/C=C/c1c(C#N)c(=O)ncn1Cc1ccccc1`: 11.3% (inactive).
Still for that read-out and setting: next, `O=c1oc2ccccc2c(CNc2ccccc2)c1[N+](=O)[O-]`: 4.23% (inactive).
With `O=C(CSCc1cccs1)N1CCCC1`, the “activity change, negative = growth inhibition” value was -13.6% (inactive).
Same read-out and setting: next, `Cc1nnc(SCC(=O)N2CCc3ccccc3C2)s1`: -19% (inactive); `CCOc1ccc(NC(=O)c2ccc(NC(=O)CN3C(=O)C(=O)N(CC(C)C)C3=O)cc2)cc1`: -29.5% (inactive).
As to `O=C(c1ccc2c(c1)OCO2)N1CCOCC1`, the “activity change, negative = growth inhibition” value is 0.596% (inactive).
On to `CCOC(=O)N1CCN(c2c(NCCCN3CCCC(C)C3)c(=O)c2=O)CC1` (stereo not drawn), for which the “activity change, negative = growth inhibition” value is -4.27% (inactive).
Still for that read-out and setting: next, `CCNC(=S)Nc1ccc(OC(F)(F)F)cc1`: -24.4% (inactive).
Turning to `CCOc1ccc(S(=O)(=O)N2CCN(C(=O)c3oc4ccccc4c3C)CC2)cc1`, the “activity change, negative = growth inhibition” value is -29.3% (inactive).
On the same count and under the same terms, as for `O=C(COc1ccc(S(=O)(=O)NCCc2ccccc2)cc1)N1CCCC1`, the figure is -19.6% (inactive); as for `COc1ccc2[nH]c3c(c2c1)CCN1C(=O)C(CC(=O)NCCc2ccccn2)C[C@H](C(=O)N2CCOCC2)[C@@]31C` (stereo partly drawn), -1.15% (inactive); as for `O=S(=O)(NCc1ccccn1)c1ccc(F)cc1`, -2.5% (inactive).
The same measure, in the same setting: next, `CCN1C(=O)c2ccccc2Sc2ccc(NC(=O)Cc3ccc(OC)cc3)cc21`: -21.6% (inactive); `CC(=O)Nc1ccc(NC(=O)CN2C(=O)COc3ccc(S(=O)(=O)N4CCCCC4)cc32)cc1`: 8.59% (inactive); `COc1ccccc1NC(=O)CCC(=O)OC(C)C(=O)c1ccccc1` (stereo not drawn): 10.1% (inactive).
Regarding `CC(=NNC(=S)N1CCCCCC1)c1ccccn1`, the Potency was 0.0164 µM (active).
Regarding `CCCCCCCCC(=O)NCCOc1ccccc1`, the “activity change, negative = growth inhibition” value is 2.92% (inactive).
On the same count and under the same terms, next, `COC(=O)c1cccc(N(CC(=O)NCC2CCCO2)C(=O)CCC(=O)Nc2cc(C)on2)c1` (stereo not drawn): -22.2% (inactive); `COC(=O)c1c(NC(=O)c2ccc(Cl)c(Cl)c2)sc2c1CCCC2`: -2.84% (inactive).
On to `COC(=O)[C@]1(Cc2ccccc2)N[C@H](CN(C)S(=O)(=O)c2ccc(OC(F)(F)F)cc2)[C@@H]2C(=O)N(C)C(=O)[C@@H]21`, for which the Potency is 23.1 µM (active).
Same read-out and setting: as for `Cc1oc(-c2ccccc2F)nc1CN1CCC(C(=O)NCCc2ccc(Cl)cc2)CC1`, the figure is 16.4 µM (active).
Take `CSCCC(NC(=O)c1cc([N+](=O)[O-])cc([N+](=O)[O-])c1)c1nc2ccccc2[nH]1` (stereo not drawn): the Potency is 16.4 µM (active).
Same read-out and setting: next, `COc1ccccc1N1CCN(c2ncnc3onc(-c4ccc(F)cc4)c23)CC1`: 18.4 µM (active).
Turning to `CCn1c(O)c(N=NC(=O)c2cccc(S(=O)(=O)N3CCCCC3)c2)c2ccccc21`, the Potency is 23.1 µM (active).
`COc1ccccc1C(=O)NNC(=O)CCN1C(=O)/C(=C\c2ccccc2)SC1=S`: the “activity change, negative = growth inhibition” value is -25.6% (inactive).
For the molecule `COC(=O)c1cc(OC)c(OC)cc1NC(=O)C1CCCO1` (stereo not drawn), the “activity change, negative = growth inhibition” value is -11.9% (inactive).
For `Cc1nn(C)c(Oc2ccccc2)c1[N+](=O)[O-]`, the Potency result was “inactive”.
Turning to `O=C(c1cnccn1)N1CCN(S(=O)(=O)c2cccc(Cl)c2)CC1`, the “activity change, negative = growth inhibition” value is -6.3% (inactive).
Take `CC(C)(C)OC(=O)N1CCC(c2c(C(=O)N3CCN(c4cccc(Cl)c4)CC3)cnn2-c2cccc(Cl)c2)CC1`: the Potency is 9.2 µM (active).
On to `CCc1nnc(NC(=O)CCCSc2nc3ccccc3[nH]2)s1`, for which the “activity change, negative = growth inhibition” value was -6.59% (inactive).
As for `Cc1ccc(NC(=O)CSc2nnc(CNC(=O)c3ccccc3F)o2)cc1Cl`, the “activity change, negative = growth inhibition” value was 6.65% (inactive).
On the same count and under the same terms, next, `CCC(=O)c1ccc(OCC(O)Cn2nc(C)c(C(C)=O)c2C)cc1` (stereo not drawn): -0.93% (inactive); `COc1ccc(C(=O)NCc2cn3ccccc3n2)cc1`: 3.12% (inactive).
With `COC(=O)C1(C(=O)OC)C/C=C\CN(S(=O)(=O)c2ccccc2[N+](=O)[O-])CCC1`, the Potency was 16.4 µM (active).
Take `N#Cc1ccccc1S(=O)(=O)N1CCN(Cc2c(O)ccc3ccccc23)CC1`: the “activity change, negative = growth inhibition” value is 0.994% (inactive).
Take `O=C(CSc1nc2[nH]ncc2c(=O)[nH]1)Nc1ccc(F)cc1`: the “activity change, negative = growth inhibition” value was 1.91% (inactive).

These data come from PubChem BioAssay AID686978 (National Center for Advancing Translational Sciences (NCATS), 2013).
